From PubChem BioAssay AID540299 (ICCB-Longwood Screening Facility, Harvard Medical School, 2011)
Out of some 100,000 compounds screened, about 440 (0.44%) were called active. Rule as the data show it: active = inhibition above about 21% (passing the limit was not always enough); inactive = the rest. What follows is part of a selection rich in actives, with near analogues and random picks from the rest.

The compounds below were run against 1,4-dihydroxy-2-naphthoyl-CoA synthase (Mycobacterium tuberculosis (strain ATCC 25618 / H37Rv)) (UniProt P9WNP5) (assay: M. tuberculosis MenB inhibitors, primary screen, biochemical, absorbance (AID 540299)). Details: MenB enzyme assay, absorbance read-out; stronger effect = higher value; concentration not given here.
1,4-dihydroxy-2-naphthoyl-CoA synthase (Mycobacterium tuberculosis (strain ATCC 25618 / H37Rv)), sequence (P9WNP5 whole entry, looked up): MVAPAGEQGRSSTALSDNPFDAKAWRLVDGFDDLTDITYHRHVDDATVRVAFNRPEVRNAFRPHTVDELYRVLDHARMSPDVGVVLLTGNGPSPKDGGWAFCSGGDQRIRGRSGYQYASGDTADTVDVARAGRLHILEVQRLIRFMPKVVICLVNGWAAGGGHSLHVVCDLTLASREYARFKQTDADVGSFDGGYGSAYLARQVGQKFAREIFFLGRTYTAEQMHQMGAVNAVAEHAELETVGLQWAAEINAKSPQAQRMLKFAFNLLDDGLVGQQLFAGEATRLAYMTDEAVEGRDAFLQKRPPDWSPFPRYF

| SMILES | inhibition |
| --- | --- |
| CC(C)c1ccc(S(=O)(=O)N2CCN(S(=O)(=O)c3ccc(C(C)C)cc3)C(C)C2)cc1 (stereo not drawn) | -17.6% (inactive) |
| O=S(=O)(NCCc1ccccc1)c1ccccc1 | 10.7% (inactive) |
| CCOC(=O)CCSc1ccccn1 | -3.2% (inactive) |
| CCOC(=O)N1CCC(NC(=O)Cn2nc(Cc3cccnc3)c3ccccc3c2=O)CC1 | 13.3% (inactive) |
| N#CSc1ccc(N)c(Br)c1 | 24.6% (active) |
| Cc1ccc2oc(=O)c3cnn(CC(=O)n4c(C)cc5ccccc54)c3c2c1 | -3.43% (inactive) |
| CCC(/C=N/N1C(=O)c2ccccc2C1=O)CC | 4.86% (inactive) |
| CCCC(CCC)C(=O)Nc1ccc(NC(=O)c2ccco2)cc1 | 34.4% (active) |
| COc1ccc(-c2noc(CC(=O)N(C(C)C)C3CCCCC3)n2)cc1 | -38.9% (inactive) |
| CCN1C(=O)C(C(=O)NC(C)c2ccccc2)C2CC1(C)Oc1ccccc12 (stereo not drawn) | 25.7% (inactive) |
| CCc1ccc(N/N=C(\C#N)C(=O)N2CCN(C)CC2)cc1 | -139% (inactive) |
| Cc1noc2nc(C(F)(F)F)cc(C(F)(F)F)c12 | -1.29% (inactive) |
| CCc1cc(CC)c(CO)c(CC)c1/C=N/O | -27% (inactive) |
| CCC(=O)Nc1cc(NC(=O)c2ccco2)ccc1C | 3.59% (inactive) |
| Cc1cc(N2CCN(C3CCCCC3)CC2)c2nncn2n1 | 0.645% (inactive) |
| CC1CN(C(=O)COC(=O)c2c(F)cccc2F)CC(C)O1 (stereo not drawn) | -14.9% (inactive) |
| O=C(NCc1ccco1)OCC(F)(F)F | 8.37% (inactive) |
| CC(c1ccccc1)n1cnc2c(oc3ccccc32)c1=O (stereo not drawn) | 7.36% (inactive) |
| O=S1(=O)CCC(S(=O)(=O)NC2CCCC2)C1 (stereo not drawn) | -11% (inactive) |
| CCNC(=S)N1CCn2cccc2C1c1cccs1 (stereo not drawn) | -29% (inactive) |
| CCCCn1c(N)c(N2CCOCC2)c(=O)n(CC(=O)NCCc2ccccc2)c1=O | 2.85% (inactive) |
| Clc1ncn(CCOc2ccccc2)c1Cl | 3.99% (inactive) |
| COCC(=O)N(CCc1ccccc1)Cc1cc2cccc(C)c2n2nnnc12 | 5.43% (inactive) |
| CN(CC(=O)Nc1ccccc1SCC#N)Cc1ccc(-c2ccc(Br)cc2)o1 | 30.3% (active) |
| CCN1C(=O)C2(Sc3ccccc3C2=O)C(=O)N(CC)C1=S | -6.71% (inactive) |
| CN(Cc1cccc(Cl)c1Cl)CC(O)COCc1ccccc1 (stereo not drawn) | -5.12% (inactive) |
| CC1CC(Nc2ncnc3c2cnn3C)CC(C)(C)C1 (stereo not drawn) | -4.06% (inactive) |
| CCOc1ccc(CN(C)C(C)c2nnc(-c3ccc(C)cc3)o2)cc1 (stereo not drawn) | -8.7% (inactive) |
